Here are results for 13 molecules from PubChem BioAssay.

Structures are written as SMILES. A number with no mark means an inactive call. Calls of active or inactive are those of the source.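 The calls were made as follows: active = thallium flux through the channel raised or lowered by more than 3 SD from vehicle-only wells, actives on both sides; inactive = the rest.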

Experiment in all cases: BK channel mutant inhibitors and activators – cell-based, U2OS BacMam, thallium flux, beta subunits, selectivity assay, profiling panel (AID 1259406);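 also: initial slope of Thallos dye fluorescence rise after thallium is added; log ratio against the mean of 0.3% DMSO vehicle wells on the same plate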
The subject of one assay is F380Y. Particulars: U2OS BacMam BK variants, at 30 µM.
The subject of the next assay is F380Y/beta1. Particulars: U2OS BacMam BK variants, at 30 µM.
The test system of a further assay is F380Y/beta2Delta. Particulars: U2OS BacMam BK variants, at 30 µM.
The test system of another assay is F380Y/beta4. Particulars: U2OS BacMam BK variants, at 30 µM.
In assay [1] the target is Calcium-activated potassium channel subunit alpha-1 (Homo sapiens) + Leucine-rich repeat-containing protein 26 (Homo sapiens) (UniProt Q12791+Q2I0M4). Particulars: U2OS BacMam BK variants, F380Y/Slo1WT/gamma1, at 30 µM.
Chain of Calcium-activated potassium channel subunit alpha-1 (Homo sapiens) + Leucine-rich repeat-containing protein 26 (Homo sapiens) (Q2I0M4 whole entry, looked up, one chain of several): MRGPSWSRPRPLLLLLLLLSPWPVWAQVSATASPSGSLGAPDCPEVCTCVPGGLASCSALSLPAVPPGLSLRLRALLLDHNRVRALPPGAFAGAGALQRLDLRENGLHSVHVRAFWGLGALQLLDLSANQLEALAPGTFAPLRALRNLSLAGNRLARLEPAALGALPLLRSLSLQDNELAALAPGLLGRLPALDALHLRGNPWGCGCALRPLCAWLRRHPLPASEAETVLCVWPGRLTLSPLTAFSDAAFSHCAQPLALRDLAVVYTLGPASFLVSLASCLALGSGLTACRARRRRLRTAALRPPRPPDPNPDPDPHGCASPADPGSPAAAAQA
In another assay the test system is R275C. Conditions: U2OS BacMam BK variants, at 30 µM.
The subject of another assay is R275C/beta1. Particulars: U2OS BacMam BK variants, at 30 µM.
In another assay the test system is R275C/beta2Delta. Conditions: U2OS BacMam BK variants, at 30 µM.
The subject of another assay is R275C/beta4. Particulars: U2OS BacMam BK variants, at 30 µM.
A further assay deals with R275C/Slo1WT/beta2. Conditions: U2OS BacMam BK variants, at 30 µM.

With `CSc1cc(C(C)(C)C)[nH]n1`, the log fold change Tl+ flux in the assay with F380Y is -0.125 (active); in the assay with F380Y/beta1 it was -0.0178; in the assay with F380Y/beta2Delta, -0.218 (active); in the assay with F380Y/beta4, -0.423 (active); in assay [1], 0.0568; in the assay on R275C, 0.0547. Moreover, the log fold change Tl+ flux with R275C/beta1 was 0.173 (active); with R275C/beta2Delta, -0.014; with R275C/beta4 it was 0.047; in the assay on R275C/Slo1WT/beta2 it was 0.0223.
For `COC(=O)c1cncc(Br)c1`, the log fold change Tl+ flux was -0.0118 with F380Y; 0.012 in the assay with F380Y/beta1; 0.0106 with F380Y/beta2Delta; -0.0443 in the assay on F380Y/beta4; -0.0357 in [1]; -0.0441 with R275C. For the same molecule, the log fold change Tl+ flux with R275C/beta1 is -0.0547; with R275C/beta2Delta, -0.0215; with R275C/beta4, -0.021; in the assay on R275C/Slo1WT/beta2, -0.0413.
In the case of `Cc1ccccc1S(=O)(=O)NCc1ccc(N2CCN(C)CC2)cc1`, the log fold change Tl+ flux with F380Y is -0.0156; in the assay with F380Y/beta1, -0.00969; in the assay with F380Y/beta2Delta, 0.0214; in the assay on F380Y/beta4, 0.0231; in [1], 0.0153; with R275C, -0.00175. Moreover, the log fold change Tl+ flux is 0.0272 in the assay with R275C/beta1, 0.0013 with R275C/beta2Delta, 0.0244 in the assay with R275C/beta4 and -0.0187 in the assay on R275C/Slo1WT/beta2.
Take `Cc1cc(S(=O)(=O)c2ccc(Cl)cc2)sc1C(=O)NCC(O)c1ccccc1` (stereo not given): the log fold change Tl+ flux is 0.0511 in the assay on F380Y; 0.0134 with F380Y/beta1; 0.000794 with F380Y/beta2Delta; 0.0168 in the assay with F380Y/beta4; -0.0326 in assay [1]; -0.0286 in the assay with R275C. The log fold change Tl+ flux in the assay on R275C/beta1 is 0.095; with R275C/beta2Delta, 0.0132; in the assay on R275C/beta4, 0.0561; in the assay with R275C/Slo1WT/beta2, -0.00987.
As for `CSC(NCc1cccnc1)=C(C#N)S(=O)(=O)c1ccc(Cl)cc1`, the log fold change Tl+ flux is 0.0268 with F380Y; 0.0532 with F380Y/beta1; 0.0758 with F380Y/beta2Delta; 0.000772 with F380Y/beta4; 0.0179 in assay [1]; 0.0549 in the assay on R275C. Besides, the log fold change Tl+ flux is 0.0793 in the assay with R275C/beta1, 0.0872 (active) in the assay on R275C/beta2Delta, 0.0736 in the assay with R275C/beta4 and 0.0289 with R275C/Slo1WT/beta2.
Regarding `COC(=O)c1ccc(S(=O)(=O)NNc2ncnc3cc(C(C)(C)C)sc23)n1C`, the log fold change Tl+ flux in the assay on F380Y was 0.00239; in the assay with F380Y/beta1, 0.00797; with F380Y/beta2Delta, 0.0347; in the assay with F380Y/beta4, 0.0667; in [1] it was 0.00885; with R275C, 0.0131. Besides, the log fold change Tl+ flux was -0.027 with R275C/beta1, 0.00378 in the assay with R275C/beta2Delta, -0.0156 in the assay on R275C/beta4 and 0.0399 with R275C/Slo1WT/beta2.
For `CSc1nc(N)nc(-c2cccs2)n1`, the log fold change Tl+ flux in the assay on F380Y is 0.02; in the assay with F380Y/beta1 it was 0.0489; with F380Y/beta2Delta, 0.0165; in the assay on F380Y/beta4, 0.0265; in assay [1], 0.0393; in the assay on R275C it was -0.0182. Besides, the log fold change Tl+ flux with R275C/beta1 is 0.00143; with R275C/beta2Delta it was 0.042; in the assay on R275C/beta4, 0.0144; with R275C/Slo1WT/beta2, 0.0475.
With `Cc1cc(NC(=O)Nc2nc(-c3ccc(C)c(Cl)c3)c(C)s2)c(C(F)(F)F)o1`, the log fold change Tl+ flux in the assay on F380Y is 0.0531; with F380Y/beta1, 0.0378; in the assay with F380Y/beta2Delta, 0.0304; with F380Y/beta4 it was -0.0149; in [1] it was 0.0333; with R275C, 0.0173. Further, the log fold change Tl+ flux in the assay on R275C/beta1 is -0.0274; in the assay on R275C/beta2Delta, 0.015; in the assay with R275C/beta4 it was 0.0593; with R275C/Slo1WT/beta2 it was 0.0144.
Consider `O=C(C(=NN=Cc1ccc2c(c1)OCO2)c1ccccc1)c1ccccc1`, for which the log fold change Tl+ flux is -0.0112 in the assay on F380Y; -0.00905 in the assay with F380Y/beta1; -0.0268 with F380Y/beta2Delta; -0.0584 with F380Y/beta4; -0.0678 in [1]; -0.163 (active) with R275C. Also, the log fold change Tl+ flux with R275C/beta1 is -0.3 (active); in the assay on R275C/beta2Delta, 0.000499; in the assay with R275C/beta4 it was -0.138 (active); in the assay with R275C/Slo1WT/beta2, -0.0825.
Take `O=C(O)CC1(CC(=O)Nc2cccc3nsnc23)CCCCC1`: the log fold change Tl+ flux in the assay on F380Y is 0.0408; in the assay with F380Y/beta1, 0.0186; in the assay with F380Y/beta2Delta it was 0.0387; with F380Y/beta4, 0.0555; in [1], 0.00374; in the assay on R275C it was 0.055. Also, the log fold change Tl+ flux is 0.00874 in the assay on R275C/beta1, 0.00584 in the assay with R275C/beta2Delta, 0.0536 in the assay with R275C/beta4 and 0.0319 with R275C/Slo1WT/beta2.
Take `CCOC(=O)Cn1c(=O)ccc2c(C)cc(C)nc21`: the log fold change Tl+ flux in the assay on F380Y was 0.0287; with F380Y/beta1, -0.0128; in the assay with F380Y/beta2Delta, 0.0236; in the assay with F380Y/beta4 it was -0.0078; in [1], 0.0102; in the assay on R275C it was -0.00247. Besides, the log fold change Tl+ flux was -0.0331 in the assay on R275C/beta1, 0.00136 in the assay with R275C/beta2Delta, 0.00241 in the assay with R275C/beta4 and -0.00135 with R275C/Slo1WT/beta2.
Consider `CCCCC#Cc1ccc(C(=O)NNC(=O)Nc2ccccc2)o1`, for which the log fold change Tl+ flux was 0.0775 in the assay with F380Y; -0.0382 in the assay on F380Y/beta1; 0.0115 with F380Y/beta2Delta; 0.00448 in the assay on F380Y/beta4; -0.0213 in [1]; 0.0317 in the assay with R275C. The log fold change Tl+ flux in the assay on R275C/beta1 was 0.0182; in the assay with R275C/beta2Delta, -0.00673; in the assay on R275C/beta4, -0.0333; with R275C/Slo1WT/beta2, 0.023.
Consider `O=C(CN1CCOCC1)Nc1ccccc1Sc1nccc(C(F)(F)F)n1`, for which the log fold change Tl+ flux is 0.0122 in the assay with F380Y; -0.00692 in the assay on F380Y/beta1; -0.0219 with F380Y/beta2Delta; -0.00275 with F380Y/beta4; 0.0522 in assay [1]; -0.0101 in the assay with R275C. The log fold change Tl+ flux in the assay on R275C/beta1 is -0.0285; with R275C/beta2Delta, -0.0136; in the assay with R275C/beta4, 0.0162; in the assay with R275C/Slo1WT/beta2 it was 0.0195.
